According to the supplement of paper PMC4723716:
± gives the uncertainty stated by the source. In all, about 9,900 compounds were measured (“viability index relative to DMSO control”: median about 1, lowest 2% from about 0.85 on). What follows is part of a selection rich in the lowest values, with near analogues and random picks from the rest.

What follows are compounds tested on Plasmodium falciparum NF54 stage V gametocytes (assay: viability index relative to DMSO control (fraction); higher = less gametocyte killing). Conditions: 2.5 µM, library set: Broad Institute DOS, incubation time: 72 h.
Summary of the method: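 Compound at 2.5 µM was incubated for 72 hr at 37°C under low oxygen with P. falciparum NF54 stage V gametocytes (0.75% gametocytemia, 1.25% hematocrit, 10 µl, serum-free screening medium) in 1,536-well plates. Staining used 3 µl of 2.5 µM MitoTracker Red CMXRos plus 0.13% saponin for one to two hours, and red particles of 20–70 µm2 were counted in one imaged field per well. Each viability index is that count relative to the plate mean of solvent-only wells.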
With `CN1CCN(C(=O)C[C@H]2CC[C@@H]3[C@H](COC[C@@H](O)CN3C(=O)Nc3ccc4c(c3)OCO4)O2)CC1` the viability index was 1.05 ± 0.017.
Compound `COC(=O)C[C@@H]1CC[C@@H]2[C@@H](COc3ccc(NC(=O)c4ccc(C(F)(F)F)cc4)cc3C(=O)N2C)O1` has a viability index of 1.13 ± 0.065.
`C[C@@H]1C/C=C/C[C@@H](c2ccccc2)NC(=O)[C@H](C)N(C)C(=O)c2ccccc2O1.C[C@@H]1C/C=C\C[C@@H](c2ccccc2)NC(=O)[C@H](C)N(C)C(=O)c2ccccc2O1` gave a viability index of 1 ± 0.069.
Compound `COc1ccc(CNC(=O)c2cc3c(c(-c4cccc(-c5ccc(C#N)cc5)c4)n2)[C@H](CCO)N([S@@](=O)C(C)(C)C)C3)cc1` has a viability index of 0.977 ± 0.085.
`C[C@@H]1CN([C@H](C)CO)C(=O)c2cccc(NC(=O)c3ccc(-c4nccs4)cc3)c2O[C@H]1CN(C)C(=O)Nc1ccc(C(F)(F)F)cc1` was tested, and the viability index was 0.97 ± 0.025.
In the case of `COCc1cn(CC[C@H]2CC[C@@H](NC(=O)Nc3c(C)noc3C)[C@H](CO)O2)nn1`, the viability index is reported as 1.03 ± 0.051.
In the case of `Cc1ccccc1-c1ccc([C@@H]2[C@@H]3CN(S(=O)(=O)Cc4ccccc4)C[C@H]2N3)cc1`, the viability index is reported as 0.854 ± 0.034.
`COc1ccc2c3c([nH]c2c1)[C@@H](CO)N(C[C@]31CCN(CC1)C(=O)Cc1cccnc1)S(=O)(=O)c1ccc(C)cc1` showed a viability index of 0.827 ± 0.019.
`C/C=C/c1ccc2n(c1=O)C[C@H]1[C@H](CO)[C@@H](C(=O)Nc3nccs3)N(Cc3cc(F)ccc3F)[C@@H]21.C/C=C\c1ccc2n(c1=O)C[C@H]1[C@H](CO)[C@@H](C(=O)Nc3nccs3)N(Cc3cc(F)ccc3F)[C@@H]21` gave a viability index of 1.07 ± 0.056.
With `COc1ccc2c3c([nH]c2c1)[C@@H](CO)N(Cc1ccc(Cl)cc1)C[C@]31CN(C1)S(C)(=O)=O` the viability index was 0.931 ± 0.095.
`COc1ccc2c3c([nH]c2c1)[C@H](CO)N(C[C@]31CCN(CC1)C(=O)Nc1ccccc1)S(C)(=O)=O` was tested, and the viability index was 0.121 ± 0.0032.
In the case of `C[C@H](CO)N1C[C@H](C)[C@H](CN(C)S(=O)(=O)c2cn(C)cn2)Oc2cc(C#Cc3cccc(F)c3)ccc2S1(=O)=O`, the viability index is reported as 0.9878 ± 0.0014.
`COc1ccc(S(=O)(=O)Nc2ccc3c(c2)CC(=O)N([C@H](C)CO)C[C@H](C)[C@H](CN(C)Cc2ccc(C(=O)Nc4ccccc4N)cc2)O3)cc1` showed a viability index of 0.766 ± 0.044.
`COc1ccc(NC(=O)N(C)C[C@@H]2Oc3ccc(NC(=O)Nc4cccc5ccccc45)cc3CC(=O)N([C@@H](C)CO)C[C@H]2C)cc1` was tested, and the viability index was 1.03 ± 0.033.
In the case of `CCc1nc(N2[C@@H](C#N)[C@H](c3ccccc3-c3ccccc3C)[C@@H]2CO)sc1C`, the viability index is reported as 0.81 ± 0.063.
`C[C@H](CO)N1C[C@H](C)[C@@H](CN(C)Cc2ccc(Oc3ccccc3)cc2)Oc2c(NC(=O)CCC(F)(F)F)cccc2C1=O` was tested, and the viability index was 0.888 ± 0.11.
`CCCNC(=O)Nc1ccc2c(c1)OC[C@H](C)N(Cc1cncnc1)C[C@@H](C)[C@H](OC)CN(C)C2=O` gave a viability index of 0.989 ± 0.014.
With `COc1ccc(C#Cc2cccc(-c3nc(C(=O)NCc4ccc5c(c4)OCO5)cc4c3[C@@H](CCO)N(S(=O)C(C)(C)C)C4)c2)cc1OC` (stereo partly drawn) the viability index was 0.9061 ± 0.0023.
With `COc1ccc(CN(C)C[C@@H]2OCc3cnnn3CCCC(=O)N([C@H](C)CO)C[C@@H]2C)cc1` the viability index was 0.963 ± 0.038.
In the case of `COc1ccc(S(=O)(=O)Nc2ccc3c(c2)CC(=O)N([C@@H](C)CO)C[C@@H](C)[C@H](CN(C)C(=O)Nc2c(C)noc2C)O3)cc1`, the viability index is reported as 0.986 ± 0.019.
Work on `COc1ccc(NC(=O)N(C)C[C@H]2Oc3ccc(NC(=O)Nc4cccc5ccccc45)cc3CC(=O)N([C@H](C)CO)C[C@@H]2C)cc1` yielded a viability index of 0.968 ± 0.027.
With `O=C(Cc1cccnc1)N1CC(=O)N2[C@H](C1)[C@@H](c1ccc(C#CC3CCCCC3)cc1)[C@@H]2CO` the viability index was 0.985 ± 0.11.
In the case of `C[C@@H]1CN([C@H](C)CO)C(=O)c2cccc(NC(=O)NC3CCCCC3)c2O[C@@H]1CN(C)Cc1ccc(C(F)(F)F)cc1`, the viability index is reported as 0.977 ± 0.071.
With `N#C[C@H]1[C@H](c2ccc(C#Cc3ccccc3F)cc2)[C@@H](CO)N1C(=O)c1cccnc1` the viability index was 1.02 ± 0.033.
With `O=C(NC[C@@H]1[C@H](c2ccccc2)[C@@H](CO)N1C(=O)C1CCC1)NC1CCCC1` the viability index was 0.976 ± 0.12.
Compound `C[C@@H]1CN([C@@H](C)CO)C(=O)c2c(c3ccccc3n2C)-c2ccccc2CO[C@@H]1CN(C)S(=O)(=O)c1ccc([N+](=O)[O-])cc1` has a viability index of 0.998 ± 0.098.
`COc1ccc(CN(C)C[C@@H]2Oc3ccc(NC(=O)Nc4ccc5c(c4)OCO5)cc3CC(=O)N([C@H](C)CO)C[C@@H]2C)cc1` gave a viability index of 0.983 ± 0.077.
In the case of `CN1C(=O)c2cc(NC(=O)c3ccc(F)c(F)c3)ccc2OC[C@H]2O[C@@H](CC(=O)N3CCCCC3)CC[C@H]21`, the viability index is reported as 1.1 ± 0.0047.
With `C[C@@H]1CN([C@H](C)CO)C(=O)CCCn2nncc2CO[C@@H]1CN(C)S(=O)(=O)c1ccc2c(c1)OCCCO2` the viability index was 1.025 ± 0.0016.
`N#Cc1cccc(-c2ccc3c(c2)[C@@H]2[C@@H](CCN2S(=O)(=O)c2ccc(F)cc2)[C@@H](CO)N3)c1` was tested, and the viability index was 0.855 ± 0.011.
Compound `O=C(C[C@H]1CC[C@@H]2[C@H](COC[C@H](O)CN2Cc2ccc(C(F)(F)F)cc2)O1)N1CCc2ccccc2C1` has a viability index of 0.846 ± 0.011.
With `CO[C@H](CN(C)C(=O)c1cnccn1)[C@H](C)CN([C@H](C)CO)S(=O)(=O)c1ccccc1` the viability index was 0.948 ± 0.067.
For `CC(C)C#Cc1ccc([C@@H]2[C@H](CO)N3C(=O)CN(C(=O)Cc4ccccc4)C[C@@H]23)cc1`, the viability index was 1.1 ± 0.016.
`COc1ccc2c3c([nH]c2c1)[C@@H](CO)N(C[C@]31CCN(Cc2ccccc2Cl)CC1)S(=O)(=O)c1cn(C)cn1` was tested, and the viability index was 0.955 ± 0.018.
In the case of `Cc1noc(C)c1NC(=O)N(C)C[C@H]1Oc2ccc(NC(=O)Cc3cn(C)c4ccccc34)cc2CC(=O)N([C@@H](C)CO)C[C@H]1C`, the viability index is reported as 0.941 ± 0.2.
In the case of `COCC(=O)Nc1ccc2c(c1)C(=O)N(C)[C@@H]1CC[C@H](CC(=O)N3CCc4ccccc4C3)O[C@@H]1CO2`, the viability index is reported as 1.0023 ± 0.00098.
`C/C=C/c1ccc2c(c1)O[C@H](CN(C)C(=O)Nc1ccc(OC)cc1)[C@H](C)CN([C@@H](C)CO)S2(=O)=O` was tested, and the viability index was 0.988 ± 0.013.
In the case of `C[C@H](CO)N1C[C@H](C)[C@H](CN(C)C(=O)Nc2ccc3c(c2)OCO3)Oc2c(NC(=O)c3nc4ccccc4s3)cccc2C1=O`, the viability index is reported as 0.987 ± 0.021.
In the case of `COc1ccc([C@H]2C/C=C/C[C@H](C)Oc3ccccc3C(=O)N(C)[C@@H](Cc3ccccc3)C(=O)N2)c(OC)c1.COc1ccc([C@H]2C/C=C\C[C@H](C)Oc3ccccc3C(=O)N(C)[C@@H](Cc3ccccc3)C(=O)N2)c(OC)c1`, the viability index is reported as 0.861 ± 0.046.
`C[C@@H]1CN([C@H](C)CO)C(=O)c2cc(C#Cc3ccccc3)cnc2O[C@H]1CN(C)C(=O)c1ccccc1` was tested, and the viability index was 0.965 ± 0.019.
`C[C@H]1CN([C@@H](C)CO)S(=O)(=O)c2ccc(-c3ccncc3)cc2O[C@H]1CN(C)S(C)(=O)=O` gave a viability index of 1.023 ± 0.0035.
Compound `CO[C@H]1CN(C)C(=O)c2cc(NC(=O)c3cnccn3)ccc2OC[C@H](C)NC[C@H]1C` has a viability index of 1.09 ± 0.041.
For `Cc1noc(C)c1S(=O)(=O)Nc1ccc2c(c1)C(=O)N([C@@H](C)CO)C[C@H](C)[C@H](CN(C)Cc1ccc(C(=O)O)cc1)OCCCC[C@H](C)O2`, the viability index was 1.14 ± 0.051.
Work on `COc1ccc2c3c([nH]c2c1)[C@@H](CO)N(C[C@]31CCN(CC1)C(C)=O)C(C)=O` yielded a viability index of 0.9689 ± 0.0023.
`COc1ccc2c3c([nH]c2c1)[C@@H](CO)N(Cc1nccs1)C[C@]31CCN(Cc2cccnc2)CC1` was tested, and the viability index was 0.98 ± 0.062.
Compound `CN1C(=O)c2cc(NC(=O)Nc3ccc(Cl)cc3)ccc2OC[C@@H]2O[C@@H](CC(=O)NCCN3CCCCC3)CC[C@H]21` has a viability index of 0.838 ± 0.04.
Compound `CCCN(C)C[C@H]1Oc2cc(/C=C/c3ccccc3)ccc2S(=O)(=O)N([C@H](C)CO)C[C@@H]1C` has a viability index of 1.02 ± 0.016.
In the case of `CC(C)CC#Cc1ccc([C@H]2[C@@H](CO)N3CCCCN(C(=O)Nc4ccccc4)C[C@H]23)cc1`, the viability index is reported as 0.782 ± 0.084.
`Cc1noc(C)c1NC(=O)N(C)C[C@@H]1OCc2cnnn2CCCC(=O)N([C@H](C)CO)C[C@@H]1C` showed a viability index of 1.09 ± 0.08.
